From PubChem BioAssay AID493036 (Sanford-Burnham Center for Chemical Genomics, 2011) come the findings set out here.

Experiment [1] can be described thus: NTR1-driven beta-arrestin-GFP spot formation – imaging, U2OS cells, high content, primary screen (AID 493036).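 For activation: 0% = DMSO without peptide and 100% = 100 nM NTR1 peptide.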 Particulars: agonist mode, measured here: cell count, cytotoxicity flag, at 20 µM.
The target in experiment [2] is Neurotensin receptor type 1 (Homo sapiens) (UniProt P30989). The experiment is described as above. Particulars: agonist mode, at 20 µM, stronger effect = higher value.

The campaign covered roughly 330,000 compounds. About 560 (0.17%) were called active.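 Rule for the calls: active = activation at or above 40% of the spot to cytoplasm intensity ratio, with at least 20 cells analyzed; inconclusive = wells under 20 cells, flagged as cytotoxic or low count; inactive = the rest.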 The entries come from a sample that favours actives as a whole.

Neurotensin receptor type 1 (Homo sapiens), sequence (P30989 whole entry, looked up): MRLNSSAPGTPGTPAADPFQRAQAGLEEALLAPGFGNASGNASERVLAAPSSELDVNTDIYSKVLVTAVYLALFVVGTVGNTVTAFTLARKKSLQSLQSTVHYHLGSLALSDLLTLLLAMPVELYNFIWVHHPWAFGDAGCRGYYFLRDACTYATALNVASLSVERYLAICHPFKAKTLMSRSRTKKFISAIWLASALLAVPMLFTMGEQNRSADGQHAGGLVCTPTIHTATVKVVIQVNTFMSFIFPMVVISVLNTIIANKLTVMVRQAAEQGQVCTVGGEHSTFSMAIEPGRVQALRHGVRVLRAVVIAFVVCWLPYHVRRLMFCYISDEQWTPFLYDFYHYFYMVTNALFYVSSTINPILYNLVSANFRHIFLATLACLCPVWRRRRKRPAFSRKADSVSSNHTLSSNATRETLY

Take `CC(C)Nc1nnc(SCC(=O)/C=C2\N(C)c3ccccc3C2(C)C)s1`: in experiment [1], the cell count came to 54 cells. For the same molecule, the activation in experiment [2] was 0% (inactive).
For `CCCCCOC(=O)C1=C(C)Nc2nnnn2C1c1ccc(OC)c(OC)c1OC` (stereo not drawn), in that order: 85 cells and 0.9% (inactive).
Regarding `CCn1cc(/C=C(\NC(=O)c2ccc(C)cc2)C(=O)NCCN2CCOCC2)c2ccccc21`, the cell count in experiment [1] amounted to 75 cells. Moreover, the activation in experiment [2] was 1.6% (inactive).
For `Cc1cc(C)cc(N(CC(=O)N2CC=C(c3ccccc3)CC2)S(=O)(=O)c2c(C)noc2C)c1`, in that order: 52 cells and 3.3% (inactive).
As for `CC(C)C(=O)Nc1ccc2c3c(cccc13)CC2`, the cell count in experiment [1] worked out at 56 cells. Besides, the activation in experiment [2] was 0.6% (inactive).
`Cc1cccc(-c2nc(Nc3ccc(O)cc3)c3ccccc3n2)c1` returned a cell count in experiment [1] of 84 cells. Moreover, the activation in experiment [2] was 60.9% (active).
For `O=C(Nc1nnc(S(=O)(=O)N2CCCCCC2)s1)c1cccc(Br)c1`, in that order: 53 cells and 5% (inactive).
In turn, `O=C(c1cc(Cl)cc(Cl)c1)N1CCC(=O)N(C(COCc2ccccc2)Cc2ccccc2)CC1` (stereo not drawn) displayed a cell count in experiment [1] of 76 cells. In experiment [2], the activation is 8.8% (inactive).
For the molecule `CCCCNc1c(-c2ccc(OC)c(Sc3ccc(OC)cc3)c2)nc2ccc(Cl)cn12`, in experiment [1], the cell count was 52 cells. The activation in experiment [2] was 3.2% (inactive).
For `CCC1(CC)Cc2ccccc2-c2nc(CCl)[nH]c(=O)c21`, the cell count in experiment [1] was determined as 60 cells. In experiment [2], the activation is 61.8% (active).
With `Cc1ccc(NC(=O)COc2coc(CN3CCc4ccccc4C3)cc2=O)cc1Cl`, the cell count in experiment [1] turned out to be 63 cells. In experiment [2], the activation is 40.7% (active).
In experiment [1], `Cc1c(NC(=O)CCC2CCCCC2)cc(C(=O)N2CCOCC2)cc1[N+](=O)[O-]` displayed a cell count of 61 cells. Moreover, the activation in experiment [2] was 1.4% (inactive).
On to `CC(Oc1ccccc1)C(=O)Nc1oc(-c2ccco2)c(-c2ccco2)c1C#N` (stereo not drawn), for which the cell count in experiment [1] is 69 cells. In experiment [2], the activation is -1.6% (inactive).
As to `OC(CN=c1sc2ccccc2n1CC(O)COc1ccccc1)COc1ccccc1` (stereo not drawn), the cell count in experiment [1] was found to be 92 cells. Moreover, the activation in experiment [2] is 58.9% (active).
For the molecule `NS(=O)(=O)c1ccc(CCNC(=O)c2ccc([N+](=O)[O-])cc2[N+](=O)[O-])cc1`, the cell count in experiment [1] came to 46 cells. The activation in experiment [2] is -0.2% (inactive).
In the case of `CC1(C)CC(=O)C=C(N2CCOCC2)C1`, the cell count in experiment [1] came to 46 cells. Further, the activation in experiment [2] is 0.2% (inactive).
In turn, `CC1=CC=CN2C1=NC(=O)CC2(C)C(=O)N(CC(=O)NC1CCCC1)c1ccccc1C` (stereo not drawn) returned a cell count in experiment [1] of 39 cells. Also, the activation in experiment [2] was 1% (inactive).
The molecule `COCC(C)OC(=O)c1c(N)n(CCCN2CCOCC2)c2nc3ccccc3nc12` (stereo not drawn) had a cell count in experiment [1] of 68 cells. Besides, the activation in experiment [2] was -1% (inactive).
With `COc1ccc(CC(NC(C)=O)C(=O)N2CCN(C(=O)Nc3cccc(Cl)c3)CC2)cc1OC` (stereo not drawn), in experiment [1], the cell count was found to be 63 cells. Also, the activation in experiment [2] is -0.5% (inactive).
`CC(C)(C)OC(=O)N1CCC(NC(=O)c2[nH]cnc2C(=O)N[C@@H](Cc2ccccc2)C(=O)OCc2ccccc2)CC1`: the cell count in experiment [1] worked out at 74 cells. Besides, the activation in experiment [2] is 47.8% (active).
The molecule `CSc1ccc(C#N)cc1NC(=O)c1ccc(Cl)cc1` yielded a cell count in experiment [1] of 46 cells. Also, in experiment [2], the activation was 0.4% (inactive).
Take `CNC[C@H](CC1CCCCC1)NC[C@H](NCCC1CCCC1)[C@H](C)O`: the cell count in experiment [1] was found to be 59 cells. Also, the activation in experiment [2] was 4.7% (inactive).
Regarding `CCC1(CC)C(=O)C2=C3C1[C@H](C(=O)OC)C=C(C(=O)OC)C[C@H]3[C@H]1C(=O)N(Cc3ccccc3)C(=O)[C@H]1[C@H]2C` (stereo partly drawn), in experiment [1], the cell count was determined as 56 cells. Besides, in experiment [2], the activation is 4.6% (inactive).
In turn, `O=c1oc2ccccc2cc1-c1csc(Nc2ccc(O)cc2)n1` yielded a cell count in experiment [1] of 50 cells. The activation in experiment [2] was 76.8% (active).
For `Cc1cc(Cl)ccc1OCc1nc(-c2ccncc2)no1`, the cell count in experiment [1] was found to be 20 cells. In addition, the activation in experiment [2] is 1.2% (inactive).
As to `CC(C)(C)C(=O)Nc1ccc(C(=O)N/N=C/c2ccccc2OC(=O)c2ccc(Cl)cc2Cl)cc1`, the cell count in experiment [1] was found to be 48 cells. The activation in experiment [2] is 0.7% (inactive).
As for `CCCNC(=O)COc1coc(CN2CCN(Cc3ccccc3)CC2)cc1=O`, the cell count in experiment [1] was found to be 51 cells. For the same molecule, in experiment [2], the activation is 0.5% (inactive).
For `Cc1nc2ccc(C(=O)N/N=C/c3ccc(O)cc3)cc2[nH]1`, in that order: 50 cells and -0.6% (inactive).
The molecule `CCOC(=O)c1c(CN2CCOCC2)n(-c2ccccc2)c2ccc(O)cc12` showed a cell count in experiment [1] of 70 cells. Besides, the activation in experiment [2] is 2.7% (inactive).
For `CC(C)Oc1c(Br)cc(Br)cc1/C=N/NC(N)=S`, in that order: 60 cells and 66.8% (active).
In experiment [1], `Cc1cc(C)cc(NC(=O)COc2coc(CN3CCN(c4ccccc4)CC3)cc2=O)c1` registered a cell count of 47 cells. Also, the activation in experiment [2] was 1.4% (inactive).
Consider `Cc1cc2occ(CC(=O)NNC(=O)c3ccccc3F)c2cc1C`, for which the cell count in experiment [1] came out at 58 cells. Besides, in experiment [2], the activation was 0.7% (inactive).
For `Cc1cccc(NC(=O)C2CCCN(C(=O)NCc3ccccc3)C2)c1C` (stereo not drawn), the cell count in experiment [1] turned out to be 37 cells. For the same molecule, in experiment [2], the activation was 0.3% (inactive).
`FC(F)(F)Oc1ccc(-c2cn3cccnc3n2)cc1`: the cell count in experiment [1] came out at 36 cells. In addition, in experiment [2], the activation was 3.1% (inactive).
For `O=C(C(c1ccccc1)c1ccccc1)N1CCN(CC(O)COc2ccccc2)CC1` (stereo not drawn), in that order: 88 cells and 0.6% (inactive).
For `CN1/C(=C\C=C2\N=C(c3ccc(F)cc3)OC2=O)C(C)(C)c2ccccc21`, in experiment [1], the cell count is 59 cells. In addition, the activation in experiment [2] is -1% (inactive).
In turn, `O=C(N/N=C/c1ccc(Cl)cc1)c1nc2ccc([N+](=O)[O-])cc2c(=O)[nH]1` yielded a cell count in experiment [1] of 101 cells. The activation in experiment [2] is -0.7% (inactive).
Consider `Fc1ccccc1/C=C1\CCCC2=C1Nc1ncnn1C2c1ccccc1F` (stereo not drawn), for which, in experiment [1], the cell count was 72 cells. Moreover, the activation in experiment [2] was 58.7% (active).
In the case of `COc1cc(/C=C2/C(=O)ON=C2C)ccc1OCc1cccc(F)c1`, in experiment [1], the cell count is 41 cells. Also, the activation in experiment [2] is 5.9% (inactive).
Take `Cc1ccc(C(=O)N/N=C\c2cc(Br)c(Br)o2)cn1`: the cell count in experiment [1] worked out at 42 cells. Also, the activation in experiment [2] is 3.4% (inactive).
Turning to `CC(C)C(C)(C#N)NC(=O)CSc1nc2scc(-c3ccccc3)c2c(=O)[nH]1` (stereo not drawn), the cell count in experiment [1] amounted to 65 cells. Also, the activation in experiment [2] is 6.5% (inactive).
On to `COc1cccc(/C=N/Nc2cc(C)nc(-c3ccccc3O)n2)c1O`, for which the cell count in experiment [1] amounted to 51 cells. Also, in experiment [2], the activation is 46.3% (active).
`Cc1coc(C)c1C(=O)CC1(O)C(=O)N(C)c2ccc(Cl)cc21` (stereo not drawn) gave a cell count in experiment [1] of 91 cells. The activation in experiment [2] is -1% (inactive).
Molecule `CC(C)(C)OC(=O)NCCCCCNC(=O)c1[nH]cnc1C(=O)Nc1nccs1` showed a cell count in experiment [1] of 56 cells. Besides, in experiment [2], the activation is 2.3% (inactive).
For `O=C(NC(=S)NC1CCS(=O)(=O)C1)c1cccc([N+](=O)[O-])c1` (stereo not drawn), in that order: 51 cells and -0.4% (inactive).
For `O=C(O)c1cccc(NC(=O)c2cc(-c3cccc(Cl)c3)nc3ccccc23)c1`, in that order: 44 cells and 1.2% (inactive).
Consider `CCOc1c(N2CCCCC2)c(=O)c1=O`, for which the cell count in experiment [1] was found to be 32 cells. Further, in experiment [2], the activation was 2.2% (inactive).
In the case of `COc1ccccc1CN(C)c1nnnn1-c1ccccc1`, in experiment [1], the cell count came out at 50 cells. Also, in experiment [2], the activation is 1.1% (inactive).
For the molecule `COc1ccccc1-n1c(SCC(=O)Nc2cccc(C(=O)O)c2)nnc1-c1ccccc1O`, the cell count in experiment [1] turned out to be 50 cells. In experiment [2], the activation is -0.1% (inactive).
In the case of `C=CCOc1ccc(/C=C2/C(=O)ON=C2C)cc1OCC`, in experiment [1], the cell count stood at 89 cells. Moreover, the activation in experiment [2] is 2.1% (inactive).
Consider `O=C(N/N=C/c1c(Cl)[nH]c2ccccc12)c1sc2ccccc2c1Cl`, for which the cell count in experiment [1] worked out at 73 cells. Besides, the activation in experiment [2] is 41.9% (active).
On to `N#Cc1ncc(C(F)(F)F)cc1Oc1cccnc1`, for which the cell count in experiment [1] turned out to be 41 cells. For the same molecule, the activation in experiment [2] was -0.5% (inactive).
For `CCOC(=O)c1cccc(NS(=O)(=O)c2c(C(=O)N3CCCCCC3)c(C)n(C)c2C)c1`, in that order: 47 cells and 1.2% (inactive).
The molecule `Cc1cc(C)n(CCNS(=O)(=O)c2ccc(Cl)cc2)n1` had a cell count in experiment [1] of 44 cells. For the same molecule, in experiment [2], the activation is 1.1% (inactive).
